Data as given in PubChem BioAssay (NCI).
This is part of a sample that, as a whole, favours compounds with a hit. Of some 83,000 tested, about 20% had one in any assay.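 Percent growth is the endpoint: 0 to 100 indicates growth inhibition (40 means 60% inhibition), 0 means no net growth, and negative values indicate cell death.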 Unmarked numbers belong to inactive results. Calls of active or inactive are those of the source. The calls were made as follows: active = growth percent below 10; inactive = the rest.

Key:
Assay in all cases: NCI-60 one-dose screen, 48 h (100 = growth as untreated, 0 = no growth, -100 = all killed)
Conditions in all cases: 10 µM unless noted
MOLT-4 leukemia = system: MOLT-4 leukemia
SR leukemia = system: SR leukemia
RPMI-8226 leukemia = system: RPMI-8226 leukemia
OVCAR-5 ovarian = system: OVCAR-5 ovarian
OVCAR-4 ovarian = system: OVCAR-4 ovarian
SK-OV-3 ovarian = system: SK-OV-3 ovarian
IGROV1 ovarian = system: IGROV1 ovarian
OVCAR-3 ovarian = system: OVCAR-3 ovarian
NCI/ADR-RES ovarian = system: NCI/ADR-RES ovarian
T-47D breast = system: T-47D breast
BT-549 breast = system: BT-549 breast
MDA-MB-435 melanoma = system: MDA-MB-435 melanoma
SW-620 colon = system: SW-620 colon
MCF7 breast = system: MCF7 breast
HCT-116 colon = system: HCT-116 colon
KM12 colon = system: KM12 colon
OVCAR-8 ovarian = system: OVCAR-8 ovarian
HS 578T breast = system: HS 578T breast
HCC-2998 colon = system: HCC-2998 colon

| SMILES | growth (MOLT-4 leukemia) | growth (SR leukemia) | growth (RPMI-8226 leukemia) | growth (OVCAR-5 ovarian) | growth (OVCAR-4 ovarian) | growth (SK-OV-3 ovarian) | growth (IGROV1 ovarian) | growth (OVCAR-3 ovarian) | growth (NCI/ADR-RES ovarian) | growth (T-47D breast) | growth (BT-549 breast) | growth (MDA-MB-435 melanoma) | growth (SW-620 colon) | growth (MCF7 breast) | growth (HCT-116 colon) | growth (KM12 colon) | growth (OVCAR-8 ovarian) | growth (HS 578T breast) | growth (HCC-2998 colon) |
| --- | --- | --- | --- | --- | --- | --- | --- | --- | --- | --- | --- | --- | --- | --- | --- | --- | --- | --- | --- |
| CCC1CC(O)c2c(O)c3c(c(O)c2C1O)C(=O)c1cccc(O)c1C3=O (configuration not stated) (tested in a mixture with another compound) | -23.3% (active) | -0.491% (active) | -35.8% (active) | -78.2% (active) | -21.6% (active) | 11.1% | -53.5% (active) | -12% (active) | -55.4% (active) | -14.1% (active) | -68.1% (active) | -90.3% (active) | -60.3% (active) | -51% (active) | -39.8% (active) | -38.4% (active) |  |  |  |
| CC12CCC3C(CCC4=CC(=O)CCC43CF)C1CCC2=O (configuration not stated) | 106% | 119% |  | 118% | 98.8% | 120% | 62.4% | 119% | 108% | 39.4% | 97.2% | 100% | 126% | 130% | 110% | 117% | 94.3% | 128% | 140% |
| COc1cc2c(cc1OCc1ccccc1)C(CC(C)C)=[N+](C)CC2 | 91.8% | 89.9% | 56.4% | 93% | 71.5% | 93.1% |  | 65.7% | 101% |  | 44% | 96.6% | 93.7% | 73.4% | 85.2% | 78.8% | 73.5% | 83.1% | 79% |
| O=C1OCC2=C1C(c1ccccc1)c1cc3c(cc1N2)OCO3 (configuration not stated) | 21.2% | 8.69% (active) |  | 43.5% | 41.4% | 2.36% (active) | 36.4% | -46% (active) | -0.134% (active) | 62.6% |  | -24.9% (active) | 27.8% | 15.9% | 4.53% (active) | -32% (active) | 5.45% (active) | 43.2% | 3.21% (active) |
| O=C([O][Hg][CH2]C1COCC([CH2][Hg][O]C(=O)c2ccccc2)O1)c1ccccc1 (configuration not stated) | -2.46% (active) | 46.8% | 71.8% | 134% | 90.1% | 118% |  | -94% (active) | 106% | 11.4% |  | 90.2% | -91.2% (active) | 20.9% |  | 102% | 94% | 89.1% | 114% |
| O=c1[nH]cc(N(CCCl)CCCl)c(=O)[nH]1 | 15.3% | 10.4% | 77.8% | 70.1% | 105% | 93.3% | 50.2% | 98.5% | 66.3% | 53% | 81.5% | 86.5% | 71.8% | 53.1% | 78.8% | 86.5% |  | 87.8% |  |
| C[C@@H]1O[C@@H](O[C@H]2C[C@@H](O)[C@]3(CO)C4C(CC[C@]3(O)C2)[C@@]2(O)CC[C@H](C3=CC(=O)OC3)[C@@]2(C)C[C@H]4O)[C@H](O)[C@H](O)[C@H]1O (some centres not stated) | -29.4% (active) | -31.2% (active) | 17.8% |  | -24.3% (active) | -88.2% (active) | -5.14% (active) | -96.2% (active) | -61.5% (active) | -34.9% (active) | -91% (active) | -80.5% (active) | -76.9% (active) | -48.1% (active) | -94.5% (active) | -89.1% (active) | -81% (active) | 22.3% | -89.4% (active) |
| CC(=O)/C=C/c1ccc2c(c1)OCO2 | 103% | 98.3% | 91.5% | 106% | 104% | 106% | 118% | 109% | 113% | 107% | 100% | 85.7% | 106% | 101% | 99.3% | 109% |  | 106% | 109% |
| CC(=O)Nc1ccc(NC(=O)c2ccc([As](O)O)cc2)cc1 | 108% | 73.8% | 34.5% | 140% | 103% |  |  | 114% | 101% | 48.3% |  | 99.8% | 87.9% | 85% | 101% | 124% | 102% | 117% | 112% |
| Fc1ccc(C2=CCNCC2)cc1 | 106% | 114% | 122% | 82.3% | 111% | 104% |  | 102% | 78.6% | 99.2% |  | 102% | 104% | 93.9% | 109% | 109% | 100% | 114% |  |
| CC1=C([Te]c2ccc(O)cc2)C(=O)c2ccccc2C1=O | -17% (active) | -14.8% (active) |  | 11.8% | -32.9% (active) | -15.5% (active) | -27% (active) | -63.7% (active) | -2.79% (active) | -67.3% (active) | -1.32% (active) | -76.7% (active) | 3.05% (active) | -4.83% (active) | -63.4% (active) | 6.03% (active) | 13.6% | 8.43% (active) | -1.49% (active) |
| O=C1C2CC=CCC2C(=O)N1SC(Cl)(Cl)Cl (configuration not stated) | 36.3% | 41.5% | 33.1% | 111% | 99.9% |  | 31.7% | 76.8% | 104% | 46.3% | 125% | 126% | 8.03% (active) | 83.3% | 66.5% | 103% | 102% | 160% | 105% |
| CN(CCCCN(C)CCOS(C)(=O)=O)CCOS(C)(=O)=O | 28% | 12.1% | 90.8% | 97.6% |  | 86.7% | 65.8% | 103% | 76.3% | 81.1% |  | 101% | 74.1% | 71.2% | 81.4% | 95.1% | 72.6% | 95.3% | 58.4% |
| Clc1ccc(COC(Cn2ccnc2)c2ccc(Cl)cc2Cl)cc1 (configuration not stated) | -28.4% (active) | -25.9% (active) | 39.7% |  | 54% | 91.2% | 35% | 40.4% | 23.3% | 48.3% | 55.9% | 27.5% | 34.3% | 57.9% | 33.6% | 29.1% | 51.8% | 69.2% | 64.2% |
| Cc1ccc(C(=O)NCCCOc2ccc(N3C(N)=NC(N)=NC3(C)C)cc2Cl)cc1S(=O)(=O)F | 119% | 21.4% |  | 51.6% | 111% | 101% | -28.2% (active) | 121% | 108% | 104% | 64.8% | 73.1% | 65.1% | 75.4% | 62.2% | 74.4% | 77.2% | 109% | 89.8% |
| CCCCCCCCCCCCCC[P+](CCCCCC)(CCCCCC)CCCCCC | 51.6% | 62.4% | 59.4% | -7.29% (active) | -91.8% (active) | -3.34% (active) |  | -100% (active) | -10.5% (active) | -14.8% (active) |  | -81% (active) | -86.3% (active) |  | -70.8% (active) | -100% (active) | -79.9% (active) | -35.8% (active) | -24.4% (active) |
| Cn1cc(C=O)c2nccnc21 | 101% | 105% | 103% | 120% |  | 101% | 122% | 125% | 105% | 104% | 151% | 106% | 110% | 91.4% | 116% | 119% | 104% | 100% | 109% |
| C1CCC([PH+](C2CCCCC2)C2CCCCC2[PH+](C2CCCCC2)C2CCCCC2)CC1.O=C(C1[CH-]CCCC1)C1CCCC[N-]1.[Au] (configuration not stated) | -5.55% (active) | -1.52% (active) | -10.6% (active) | -64.5% (active) |  | -52.2% (active) | -33.5% (active) | -77.7% (active) |  |  | -14.7% (active) | -43.6% (active) | 2.27% (active) | -42.9% (active) | -54% (active) | -60.9% (active) | 3.3% (active) |  | -83% (active) |
